Assay results reported in PubChem BioAssay AID1159580 (chemical genetic matrix, 2015).
“And” between values parts separate entries of the source, which are not always exact repeats. Equal values may be shown once. The whole screen tested about 5,500 compounds, of which about 2,000 (36%) were called active. Not shown: some 18% with an inconclusive outcome. Cut-off read from the data, not from the text of the source: active = normalized growth mostly below about 0.91 (no sharp cut-off); inconclusive = no clear call, values can overlap the other calls; inactive = mostly above about 0.92. Some of the results follow.

Test: chemical genetic growth profiling, strain panel (AID 1159580);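 note: tested at 20 µM; growth read once vehicle control cultures reached saturation at 30 °C; 1 = growth at the plate median or of vehicle wells; lower values mean less growth of the strain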
Conditions: S. cerevisiae deletion strains, growth OD

Measured: normalized growth

Cc1ccc(S(=O)(=O)NC(=O)NN2CCCCCC2)cc1
inactive: locus YAL013W, strain DEP1, stronger effect = lower value 0.996 | locus YAL021C, strain ccr4, stronger effect = lower value 0.999 | locus YAL026C, strain drs2, stronger effect = lower value 0.974 | locus YAL030W, strain snc1, stronger effect = lower value 0.991 | locus YAL040C, strain CLN3, stronger effect = lower value 1.05 | locus YBL061C, strain skt5, stronger effect = lower value 0.986 | locus YBR009C, strain hhf1, stronger effect = lower value 0.994 | locus YBR021W, strain FUR4, stronger effect = lower value 0.986 | locus YBR023C, strain chs3, stronger effect = lower value 0.981 | locus YBR171W, strain sec66, stronger effect = lower value 0.99 | locus YBR229C, strain ROT2, stronger effect = lower value 0.995 | locus YBR231C, strain swc5, stronger effect = lower value 0.999 | locus YBR279W, strain paf1, stronger effect = lower value 0.994 | locus YCL011C, strain gbp2, stronger effect = lower value 0.987 | locus YCL016C, strain dcc1, stronger effect = lower value 0.953 | locus YCL029C, strain bik1, stronger effect = lower value 0.99 | locus YCL061C, strain MRC1 (second series), stronger effect = lower value 0.998 | locus YCL069W, strain vba3, stronger effect = lower value 0.986 | locus YCR088W, strain abp1, stronger effect = lower value 0.984 | locus YDL005C, strain med2, stronger effect = lower value 0.989 | locus YDL035C, strain GPR1, stronger effect = lower value 0.997 | locus YDL040C, strain nat1, stronger effect = lower value 0.991 | locus YDL074C, strain BRE1, stronger effect = lower value 1.06 | locus YDL101C, strain DUN1, stronger effect = lower value 0.997 | locus YDL134C, strain PPH21, stronger effect = lower value 0.987 | locus YDL185W, strain tfp1, stronger effect = lower value 0.983 | locus YDL192W, strain arf1, stronger effect = lower value 0.988 | locus YDR001C, strain nth1, stronger effect = lower value 0.986 | locus YDR069C, strain doa4, stronger effect = lower value 1 | locus YDR101C, strain arx1, stronger effect = lower value 0.989 | locus YDR137W, strain rgp1, stronger effect = lower value 0.932 | locus YDR150W, strain NUM1, stronger effect = lower value 1 | locus YDR159W, strain sac3, stronger effect = lower value 0.969 | locus YDR162C, strain NBP2, stronger effect = lower value 0.999 | locus YDR195W, strain ref2 0.996 | locus YDR297W, strain sur2, stronger effect = lower value 1 | locus YDR318W, strain mcm21, stronger effect = lower value 0.977 | locus YDR334W, strain swr1, stronger effect = lower value 0.978 | locus YDR335W, strain msn5, stronger effect = lower value 0.973 | locus YDR363W, strain ESC2, stronger effect = lower value 1.01 | locus YDR388W, stronger effect = lower value 0.985 | locus YDR392W, strain spt3, stronger effect = lower value 0.861 | locus YDR502C, strain sam2, stronger effect = lower value 0.991 | locus YEL003W, strain gim4, stronger effect = lower value 1.01 | locus YEL037C, strain rad23, stronger effect = lower value 0.975 | locus YEL061C, strain CIN8 (second series), stronger effect = lower value 1 | locus YEL061C, strain CIN8, stronger effect = lower value 1 | locus YER002W, strain NOP16, stronger effect = lower value 1 | locus YER015W, strain faa2, stronger effect = lower value 1 | locus YER016W, strain bim1, stronger effect = lower value 0.976 | locus YER110C, stronger effect = lower value 0.988 | locus YER111C, strain swi4, stronger effect = lower value 0.987 | locus YER155C, strain BEM2 (second series), stronger effect = lower value 0.972 | locus YER155C, strain BEM2, stronger effect = lower value 0.988 | locus YER167W, strain BCK2, stronger effect = lower value 0.984 | locus YFR010W, strain ubp6, stronger effect = lower value 1.02 | locus YGL078C, strain dbp3, stronger effect = lower value 0.987 | locus YGL086W, strain mad1, stronger effect = lower value 0.999 | locus YGL167C, strain pmr1, stronger effect = lower value 0.992 | locus YGL173C, strain kem1, stronger effect = lower value 0.998 | locus YGL227W, strain vid30, stronger effect = lower value 1.01 | locus YGL240W, strain doc1, stronger effect = lower value 1 | locus YGL248W, strain PDE1, stronger effect = lower value 1 | locus YGL253W, strain hxk2, stronger effect = lower value 1.02 | locus YGR078C, strain PAC10, stronger effect = lower value 1.04 and 0.986 | locus YGR135W, strain pre9, stronger effect = lower value 0.965 | locus YGR229C, strain SMI1, stronger effect = lower value 1.01 and 1.05 | locus YGR252W, strain gcn5, stronger effect = lower value 0.96 | locus YHR013C, strain ard1, stronger effect = lower value 0.966 | locus YHR027C, strain rpn1, stronger effect = lower value 1 | locus YHR030C, strain SLT2, stronger effect = lower value 0.992 and 1.02 | locus YHR079C, strain IRE1 (second series), stronger effect = lower value 0.988 | locus YHR079C, strain IRE1, stronger effect = lower value 1.02 | locus YHR094C, strain hxt1, stronger effect = lower value 0.98 | locus YHR129C, strain ARP1, stronger effect = lower value 0.993 | locus YHR142W, strain chs7, stronger effect = lower value 0.986 | locus YHR200W, strain rpn10, stronger effect = lower value 0.984 | locus YIL066C, strain RNR3, stronger effect = lower value 1 | locus YIL073C, strain SPO22, stronger effect = lower value 0.925 | locus YIL125W, strain kgd1, stronger effect = lower value 0.982 | locus YIR030C, strain dcg1, stronger effect = lower value 0.978 | locus YJL092W, strain hpr5, stronger effect = lower value 0.991 | locus YJL095W, strain BCK1 (second series), stronger effect = lower value 0.982 | locus YJL095W, strain BCK1, stronger effect = lower value 1.03 and 1.02 | locus YJL115W, strain asf1, stronger effect = lower value 0.979 | locus YJL129C, strain trk1, stronger effect = lower value 0.952 | locus YJL134W, strain LCB3, stronger effect = lower value 0.995 | locus YJL154C, strain vps35, stronger effect = lower value 0.989 | locus YJL164C, strain tpk1, stronger effect = lower value 0.991 | locus YJL166W, strain qcr8, stronger effect = lower value 0.997 | locus YJL168C, strain set2, stronger effect = lower value 0.987 | locus YJL187C, strain SWE1 (second series), stronger effect = lower value 1.02 | locus YJL187C, strain SWE1, stronger effect = lower value 0.992 | locus YJR043C, strain POL32, stronger effect = lower value 1.02 | locus YJR066W, strain TOR1, stronger effect = lower value 0.948
